Measurements from the supplement of paper PMC3545927.
The other results are listed elsewhere or left out. No count for the full screen is at hand.

Target: furin, P09958
Experiment: furin cleavage Z-score vs untreated control; higher = more cleavage, active = 3.5 or more, inactive = 1 or less, 8 variable residues between constant flanks
In short: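 Sequencing of released DNA, tagged with adapters by PCR, gave read counts used as abundance. That DNA was freed when purified furin cut N-terminally bead-bound 8-mer peptides fused to a cDNA oligonucleotide, in 0.01 ml reactions at 1:10 enzyme:substrate in 50 mM HEPES pH 7.5 with CaCl2 and NaCl, lasting 7.5, 15 or 30 min. The cleavage Z-score was the lowess-adjusted log count versus furin-free reactions, scaled by median absolute deviation.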

Chain of furin, P09958 (P09958 whole entry): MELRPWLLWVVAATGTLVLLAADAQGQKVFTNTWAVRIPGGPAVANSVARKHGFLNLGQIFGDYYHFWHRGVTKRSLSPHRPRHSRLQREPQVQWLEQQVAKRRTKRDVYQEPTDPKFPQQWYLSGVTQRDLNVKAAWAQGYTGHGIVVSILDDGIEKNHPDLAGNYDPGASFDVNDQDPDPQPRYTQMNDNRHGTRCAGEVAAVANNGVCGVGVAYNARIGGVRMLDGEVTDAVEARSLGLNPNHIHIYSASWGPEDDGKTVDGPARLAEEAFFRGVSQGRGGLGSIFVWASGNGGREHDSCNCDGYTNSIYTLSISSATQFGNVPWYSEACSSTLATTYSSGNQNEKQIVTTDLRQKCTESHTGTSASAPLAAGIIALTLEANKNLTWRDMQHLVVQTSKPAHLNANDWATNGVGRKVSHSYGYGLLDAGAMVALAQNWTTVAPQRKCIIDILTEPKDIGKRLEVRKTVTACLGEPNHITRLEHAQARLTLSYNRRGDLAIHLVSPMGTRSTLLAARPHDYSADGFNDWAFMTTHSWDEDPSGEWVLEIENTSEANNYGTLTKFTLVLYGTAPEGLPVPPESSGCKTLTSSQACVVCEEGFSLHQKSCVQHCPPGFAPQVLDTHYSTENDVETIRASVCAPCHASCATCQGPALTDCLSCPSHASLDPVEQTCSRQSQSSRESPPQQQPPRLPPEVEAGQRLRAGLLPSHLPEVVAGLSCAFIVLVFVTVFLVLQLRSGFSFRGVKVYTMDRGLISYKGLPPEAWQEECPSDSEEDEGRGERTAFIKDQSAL

Sequence | furin cleavage Z-score (7.5 min) | furin cleavage Z-score (15 min) | furin cleavage Z-score (30 min)
CASWLGNIIMAGNASASA [HC1574] | -0.174 (inactive) | -0.173 (inactive) | 0.459 (inactive)
CAEVVTSTAVAGNASASA [HC2223] | -1.08 (inactive) | 1.73 | 0.704 (inactive)
CAGDDLVVICAGNASASA [HC1529] | -1.44 (inactive) | -0.0771 (inactive) | -0.978 (inactive)
CAEPPVVHGCAGNASASA [HC1314] | 0.438 (inactive) | 1.71 | -0.723 (inactive)
CARDRRAAGSAGNASASA [FS-1946] | 6.35 (active) | 7.75 (active) | 5.91 (active)
CARHLRSAGSAGNASASA [FS-1896] | 1.18 | -0.11 (inactive) | 2.17
CARHRRATGAAGNASASA [FS-2944] | 6.7 (active) | 5.37 (active) | 4.1 (active)
CATTPCRGSWAGNASASA [HC70] | -0.828 (inactive) | -1.44 (inactive) | -0.599 (inactive)
CASGHRTRRYAGNASASA [FS-192] | 7 (active) | 8.02 (active) | 8.16 (active)
CAEGERGFFYAGNASASA [EK6] | -2.12 (inactive) | -0.423 (inactive) | -2.28 (inactive)
CAEMSRTRRYAGNASASA [FS-1319] | 5.42 (active) | 8.78 (active) | 8.64 (active)
CADGAGKRVYAGNASASA [HC1558] | 1.53 | 1.27 | 0.404 (inactive)
CATSQTLLFNAGNASASA [HC1062] | 0.00122 (inactive) | -0.692 (inactive) | -0.503 (inactive)
CARLKRDPGIAGNASASA [FS-2350] | 3.26 | 4.16 (active) | 3.42
CAVRKRSPWLAGNASASA [FS-3142] | -1.29 (inactive) | 0.44 (inactive) | 1.17
CARLKRDRSAAGNASASA [FS-2220] | 6.33 (active) | 8.55 (active) | 8.68 (active)
CARLKRDLATAGNASASA [FS-2043] | 9.22 (active) | 11.3 (active) | 9.07 (active)
CARLKRLFLAAGNASASA [FS-2991] | 0.382 (inactive) | -1.83 (inactive) | -1.56 (inactive)
CAVRKRDLQTAGNASASA [FS-3140] | 2.53 | 5.9 (active) | 5.02 (active)
CARLKPTLHGAGNASASA [HC967] | -0.75 (inactive) | -0.713 (inactive) | 0.566 (inactive)
CAVLKRDVDIAGNASASA [FS-1815] | 1.04 | -1.55 (inactive) | 0.353 (inactive)
CAVRKRQVSLAGNASASA [FS-3141] | -1.04 (inactive) | -0.0874 (inactive) | 0.617 (inactive)

Sequence | furin cleavage Z-score (7.5 min) | furin cleavage Z-score (15 min) | furin cleavage Z-score (30 min)
CAKTPCSAHLAGNASASA [HC2474] | -0.289 (inactive) | -0.529 (inactive) | -1.11 (inactive)
CAMEWCSQHLAGNASASA [HC1708] | 0.411 (inactive) | 0.726 (inactive) | 0.812 (inactive)
CAEDVVCCSMAGNASASA [HC1368] | -0.171 (inactive) | 0.686 (inactive) | 0.101 (inactive)
CATTQCSGSWAGNASASA [HC1882] | -0.496 (inactive) | -1.36 (inactive) | -0.763 (inactive)
CAFRVGLHEYAGNASASA [HC1234] | -0.864 (inactive) | -0.389 (inactive) | -0.313 (inactive)
CAEVPCHRPPAGNASASA [HC2419] | -0.0603 (inactive) | 1.24 | -0.795 (inactive)
CAEACSLTPPAGNASASA [HC1414] | 0.244 (inactive) | -0.208 (inactive) | -0.022 (inactive)
CARRTRSRSPAGNASASA [FS-2521] | 2.04 | 2.53 | 4.49 (active)
CARRRRSMDPAGNASASA [FS-3067] | 8 (active) | 9.64 (active) | 7.14 (active)
CARRRRQEEKAGNASASA [FS-2794] | -0.167 (inactive) | 1.69 | -1.54 (inactive)
CARRRRQLDPAGNASASA [FS-2598] | 8.96 (active) | 10.1 (active) | 7.56 (active)
CARRTRSFSWAGNASASA [FS-1790] | 0.729 (inactive) | 1.95 | 2.68
CARRRRELDPAGNASASA [FS-2076] | 11.6 (active) | 10.7 (active) | 8.52 (active)
CARRTRFISLAGNASASA [FS-2601] | -0.682 (inactive) | 1.63 | 1.87
CALAAGVGIYAGNASASA [HC1660] | 0.247 (inactive) | -0.366 (inactive) | 0.0629 (inactive)
CAVGWPAPQGAGNASASA [HC715] | 0.307 (inactive) | 1.62 | 0.189 (inactive)
CAECPCHRPSAGNASASA [HC2340] | 0.0178 (inactive) | -0.268 (inactive) | -1.23 (inactive)
CARATRFWDPAGNASASA [FS-2650] | -0.242 (inactive) | -0.738 (inactive) | 0.257 (inactive)
CARRRRELEPAGNASASA [FS-1867] | 10.9 (active) | 11 (active) | 7.47 (active)
CATVDFSLDPAGNASASA [HC891] | -0.614 (inactive) | -1.09 (inactive) | -1.01 (inactive)
CARRTRDLDPAGNASASA [FS-2520] | 8.58 (active) | 8.71 (active) | 7.24 (active)
